# Bioassay records: PubChem BioAssay, several laboratories
# tim10-1 inh – growth inhibitors of tim10-1 mutant yeast, primary screen, luminescence, uHTS. S. cerevisiae tim10-1 ts strain growth, BacTiter-Glo, 24 h. inhibition, % at 20 µM. hit rate 2.2% among 330,000. AID 463190, 2010;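 active means inhibition of at least 40%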;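 further: mutant grown at 25 °C; 0% = DMSO wells with yeast and 100% = wells holding no yeast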
# PfHsp90 set2 – growth inhibition of PfHsp90-expressing yeast, primary screen, antimalarial PfHsp90 inhibitor project, S. cerevisiae, BacTiter-Glo luminescence, single point, set 2. hit rate 0.32% among 310,000. inhibition, % at 9.4 µM. BacTiter-Glo ATP, 48 h; yeast lacking PDR1 and PDR3 efflux regulators;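 active means every replicate shows inhibition above about 80%, whatever the replicate mean, limit read from the data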;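 further: 0% = DMSO neutral controls and 100% = 20 µM radicicol positive controls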
# NLRP3 yeast inh – NALP3 inflammasome inhibitors in reconstituted yeast, primary screen, luminescence, uHTS; Yeast reconstituted NLRP3/ASC/caspase-1, beta-gal luminescence, 24 h; inhibition, % at 10 µM; hit rate 0.39% among 330,000; AID 2825, 2010;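 active means inhibition of 50% or more; inactive means inhibition below 50%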;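 further: plate controls were induced DMSO wells for no effect and uninduced yeast grown without galactose for full effect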
# TIM10 inh – growth inhibitors of isogenic TIM10 control yeast, primary screen, counter-screen for tim10-1 yeast inhibitor project, luminescence, uHTS; hit rate 1.4% among 330,000; AID 463195, 2010; inhibition, % at 10 µM; S. cerevisiae TIM10 strain growth, BacTiter-Glo luminescence, 24 h;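 active means inhibition of 40% or more at the single tested concentration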;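 further: wild-type TIM10 isogenic control strain grown at permissive 25 °C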
# tim23-1 inh – growth inhibitors of tim23-1 mutant yeast, primary screen, luminescence, uHTS | AID 463212, 2010 | hit rate 1.3% among 330,000 | inhibition, % at 20 µM | S. cerevisiae tim23-1 growth, BacTiter-Glo luminescence, 24 h;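 active means growth inhibition of the mutant yeast at or above 50%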;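 further: temperature-sensitive mutant grown at 25 °C; plate controls were DMSO-treated mutant yeast for no effect and medium wells lacking yeast for full effect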
# tim10 confirm – growth inhibitors of wild-type TIM10 yeast, confirmation, counter-screen for tim10-1 synthetic lethality project, single concentration, luminescence, S. cerevisiae. shares compounds with TIM10 inh. S. cerevisiae tim10 strain growth, BacTiter-Glo luminescence, 24 h. inhibition, % at 10 µM. hit rate 63% among 4,600. AID 463215, 2010;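 active means inhibition of yeast growth at or above a set limit in either of two replicates at 10 µM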;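 further: this counterscreen used the strain with wild-type TIM10; 0% = yeast with DMSO and 100% = medium wells lacking yeast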
# An asterisk follows results filed as active; / = no result shown. In the library only some 3.7% were active in any assay of this set; here they are far more common.
SMILES,tim10-1 inh,PfHsp90 set2,NLRP3 yeast inh,TIM10 inh,tim23-1 inh,tim10 confirm
Cc1cccc(C)c1-c1ccc(CN2C(CC(C)C)C(=O)N(Cc3cn(CCO)nn3)CCS2(=O)=O)cc1 (stereo not drawn),/,-22,/,/,/,/
Fc1cccc(Cn2cc(C(=S)N3CCCCC3)c3ccccc32)c1,38,-27,3,48*,36,30
Cc1cc(C)c2c(ccc3ccccc32)n1,/,7,/,/,/,/
O=C(CCN1C(=O)[C@@H]2Cc3ccccc3CN2C1=O)N[C@@H](C(=O)O)c1ccccc1,-23,-4,-6,-6,-3,/
Fc1ccccc1/C=N/n1cc(-c2ccccc2)[nH]c1=S,38,-19,32,45*,22,47*
COC(=O)CC(NC(=S)NC(=O)c1ccccc1)c1ccc(Br)cc1 (stereo not drawn),26,-16,10,40*,34,37*
Oc1c(-c2cc(-c3ccco3)[nH]n2)ccc2ccccc12,24,-49,18,39,25,/
CCC(=O)N1CCN(c2ccccc2NC(=O)c2ccc([N+](=O)[O-])o2)CC1,24,-34,35,35,42,/
O=C(COC(=O)c1cccs1)NC1CCCC1,-13,-7,8,-2,3,/
Cc1cc(C)cc(NC(=O)CCN2CC(C)OC(C)C2)c1 (stereo not drawn),-13,8,18,14,8,/
O=C(/C=C/c1ccccc1)Nc1ccc(S(=O)(=O)N2CCOCC2)cc1,40,4,21,46*,33,44*
Nn1cnc2scc(-c3cccs3)c2c1=O,-10,5,24,-2,3,/
Cc1ccc(O)c(-c2cc(-c3ccccc3[N+](=O)[O-])[nH]n2)c1,28,0,27,42*,47,4
CC1CCN(c2ccccc2NC(=S)NC(=O)c2ccco2)CC1,34,-3,-1,43*,34,40*
CC(=O)c1cccc(NC(=O)N2C3CCC2CC(NC(=O)C2CC2)C3)c1 (stereo not drawn),2,22,12,-8,12,/
C=CCn1c(N/N=C/c2ccc(O)cc2)nc2ccccc2c1=O,38,5,-10,45*,43,32*
CC(=O)Oc1ccc(/C=N/NC(=S)Nc2ccccc2)cc1,22,-13,21,41*,48,26
COc1ccc(-c2n[nH]c(C)c2-c2ccc(Cl)cc2)c(O)c1OC,23,/,9,42*,19,33*
Cc1nnc(-c2cccc(Br)c2)c2cn(-c3ccccc3)nc12,32,-43,29,46*,27,46*
Cc1ccc(/C=N/Nc2nc(C)cc(C)n2)cc1,-12,-10,16,74*,-18,9
CCCCN(C(=O)CN(C)CC(=O)Nc1cccc(OC)c1)c1c(N)n(CCCC)c(=O)[nH]c1=O,6,-6,1,1,10,/
Cc1onc(-c2ccccc2Cl)c1C(=O)N[C@@H](C)c1ccccc1,13,/,-5,19,22,/
COc1ccc(N2CCN(C(=O)CSc3ncnc4scc(-c5ccc(C)cc5)c34)CC2)cc1,20,/,11,43*,23,10
Cc1nc2oc3c(NCc4ccccc4)ncnc3c2c2c1COC(C)(C)C2,37,13,-32,41*,40,25
O=C(c1ccco1)N(Cc1ccccc1)c1cccc([N+](=O)[O-])c1,32,12,-12,44*,-11,31
SMILES,tim10-1 inh,PfHsp90 set2,NLRP3 yeast inh,TIM10 inh,tim23-1 inh,tim10 confirm
O=C(COC(=O)c1ccc([N+](=O)[O-])s1)Nc1ccc(F)cc1,-34,-8,42,74*,37,77*
CCCCCCC(=O)NNC(=O)c1c(O)c2ccccc2n(CCC)c1=O,3,/,42,46*,4,-12
CC(C)(C)c1cc(NC(=O)Nc2ccc(Cl)cc2Cl)no1,34,1,13,42*,27,43*
CCc1c(C)sc(NC(=O)C2CC(c3c(F)cccc3Cl)=NO2)c1C#N (stereo not drawn),4,-9,24,4,27,/
COc1ccc(OC)c(NC(=O)c2ccc3c(c2)C(=O)N(CC2CCCO2)C3=O)c1 (stereo not drawn),-9,-4,-4,6,2,/
CC(C)(C)NC(=S)N1CCC(C(=O)c2ccc(Cl)cc2)CC1,11,-6,19,-4,17,/
O=C(CCCNC(=O)c1ccc(Cl)cc1)NCc1ccccc1F,-17,20,22,-13,-1,/
CCOc1ccc(CCN2C(=O)C3C4CCC(O4)C3C2=O)cc1OCC (stereo not drawn),-3,0,21,9,6,/
COc1ccc(CC(=O)Oc2ccc(Cl)cc2Br)cc1S(=O)(=O)N1CCOCC1,3,/,23,0,19,/
C=CCN(C(=O)C1CC(=O)N(C2CCCC2)C1)c1nc(-c2ccc(S(C)(=O)=O)cc2)cs1 (stereo not drawn),20,-26,-2,27,29,/
COc1ccc(CNS(=O)(=O)c2ccc3c(c2)N(C(C)=O)CCO3)cc1,18,18,3,46*,10,1
Cc1cc(C)c(NC(=O)CS(=O)CC(=O)N2CCN(c3ccc(F)cc3)CC2)c(C)c1 (stereo not drawn),-18,-37,11,7,7,/
O=C(/C=C/c1cc(Br)ccc1O)c1ccco1,-130,101*,32,66*,-86,80*
CC1(C)Oc2ccc3ccc(=O)oc3c2/C(=C/NC2CCCCC2)C1=O,40,-3,-44,54*,-1,42*
Cc1ccc(C2CC(c3cccs3)=NN2C(=O)c2ccco2)o1 (stereo not drawn),24,3,5,22,43,/
Cc1cccc(C)c1NC(=O)c1nc(S(=O)(=O)Cc2ccccc2)ncc1Cl,36,-27,22,6,43,/
CCOC(=O)N1CCC(N2Cc3cccc(C(=O)Nc4ccc(F)cc4)c3C2=O)CC1,37,19,20,42*,30,30
CCc1cccc(NC(=O)CN(C)C2=NS(=O)(=O)c3ccccc32)c1,3,-5,6,9,13,/
O=C(Oc1ccc2c(c1)OCO2)C12CC3CC(CC(C3)C1)C2,14,7,21,7,32,/
O=C1CC(N2CCC(c3nc4ccccc4o3)CC2)C(=O)N1c1ccc(Cl)c(C(F)(F)F)c1 (stereo not drawn),6,104*,5,43*,37,27
Cc1cc(C(F)(F)F)c(C#N)c(SCC(=O)Nc2nc3ccccc3s2)n1,3,5,21,15,25,/
N#C/C(=C\c1cccnc1)c1nc2ccccc2[nH]1,19,/,12,75*,13,-2
CCOC(=O)c1ccc(S(=O)(=O)N2CCN(C/C=C/c3ccccc3)CC2)cc1,-5,-11,32,12,16,/
